Assay: RPL19A-GFP modulators, yeast TOR pathway, confirmation, cell-based, S. cerevisiae, flow cytometry, cherry picks, mother/daughter gates (AID 2270)
Settings: S. cerevisiae RPL19A-GFP strain, 3 h, measured here: mother cell gate, at 10 µM, stronger effect = lower value, 100 = same GFP as DMSO wells
In the case of `O=C(COC(=O)c1n[nH]c2ccccc12)c1cccc(Br)c1`, the GFP response vs DMSO is reported as 94.8%.
For `Cc1c(C(=O)Nc2ccccc2)cnn1-c1ccccc1`, the GFP response vs DMSO was 99.2%.
`Oc1c(CN2CCN(c3ccccc3)CC2)cc(Br)c2cccnc12` showed a GFP response vs DMSO of 95.9%.
Work on `NC(=O)c1ccccc1-c1nc(-c2ccccc2)no1` yielded a GFP response vs DMSO of 96.7%.
With `CC(C(=O)O)n1nc(-c2ccccc2)c2ccccc21` (stereo not given) the GFP response vs DMSO was 95.3%.
`COc1cc(/C=C2/N=C(c3ccccc3)OC2=O)c(F)cc1OCc1ccccc1` showed a GFP response vs DMSO of 98%.
For `COc1ccc(-c2nn(-c3ccccc3)cc2C(=O)NC(=S)NNC(=O)c2ccncc2)cc1`, the GFP response vs DMSO was 98.3%.
For `CCOC(=O)Cc1csc(NC(=O)CCCCCN2C(=O)c3cccc4cccc(c34)C2=O)n1`, the GFP response vs DMSO was 99.3%.
In the case of `COC(=O)c1ccc(/C=C/C(=O)c2cccc(OC)c2)cc1`, the GFP response vs DMSO is reported as 103%.
Compound `Cc1[nH][nH]c(=O)c1C(c1ccc(N(C)C)c(Br)c1)c1c(C)[nH][nH]c1=O` has a GFP response vs DMSO of 99.2%.
With `Cc1ccc(CCN2CC(C(=O)NCCCN(C)Cc3ccccc3)CC2=O)cc1` (stereo not given) the GFP response vs DMSO was 98%.
Compound `COc1ccc(NC(=O)C2CCN(S(=O)(=O)c3ccc(OC)c(OC)c3)CC2)c(OC)c1` has a GFP response vs DMSO of 89%.
`CN1CCc2c(sc3c2C(=O)NC(c2ccc4c(c2)OCO4)N3)C1` (stereo not given) showed a GFP response vs DMSO of 98.5%.
`Nc1cccnc1S(=O)(=O)c1ccccc1` showed a GFP response vs DMSO of 100%.
For `N#Cc1ccccc1Cn1cc(/C=C/[N+](=O)[O-])c2ccccc21`, the GFP response vs DMSO was 95.1%.
For `CN(c1ccccc1)S(=O)(=O)c1ccc(C(=O)Nc2nnc(-c3ccc(F)cc3)o2)cc1`, the GFP response vs DMSO was 98.6%.
Work on `Cc1ccc(C)c(N2CCN(C(=O)c3ccccc3Br)CC2)c1` yielded a GFP response vs DMSO of 99.5%.
`CCOC(=O)C(=CNNc1cccc(Cl)c1)C(=O)OCC` gave a GFP response vs DMSO of 102%.
For `O=C(c1ccccc1F)N1CCN(c2ccccc2)CC1`, the GFP response vs DMSO was 97.6%.
`O=C(C1CCN(Cc2nc(Cc3cccc(F)c3)no2)CC1)N1CCOCC1` gave a GFP response vs DMSO of 99.8%.
Compound `COC(=O)c1ccc(/C=N\NC(=O)c2ccc(C)cc2Cl)cc1` has a GFP response vs DMSO of 96.7%.
`CCNC(=O)c1ccccc1-c1nc(-c2ccccc2Cl)no1` showed a GFP response vs DMSO of 95%.
In the case of `O=C(OCC(=O)N1CCN(C(=O)c2ccco2)CC1)c1cc(-c2ccc(Cl)c(Cl)c2Cl)nc2ccccc12`, the GFP response vs DMSO is reported as 89%.
Work on `c1ccc(CSc2ccc(-c3ccccn3)nn2)cc1` yielded a GFP response vs DMSO of 91.9%.
`N#C/C(=C\c1c(N2CCCCCC2)nc2ccccn2c1=O)C(=O)NCc1ccco1` gave a GFP response vs DMSO of 96.2%.
For `Cc1ccc(Nc2c(-c3ccccn3)nc3ccc(C)cn23)cc1`, the GFP response vs DMSO was 98.6%.
Compound `Cc1ccc(-c2csc3ncn(Cc4ccc(C(=O)O)cc4)c(=O)c23)cc1C` has a GFP response vs DMSO of 99%.
`CCOC(=O)c1ccc(NC(=O)CCc2nc(-c3ccc(Cl)cc3)no2)cc1` showed a GFP response vs DMSO of 101%.
Compound `O=C(Nc1cc(Sc2ccccn2)cc([N+](=O)[O-])c1)c1ccc([N+](=O)[O-])cc1` has a GFP response vs DMSO of 96.9%.
`O=C1c2ccccc2C(=O)N1OS(=O)(=O)c1ccc(F)cc1` gave a GFP response vs DMSO of 61.9%.
`Cc1ccc(N2CCN(C(=O)c3ccccc3Br)CC2)c(C)c1` showed a GFP response vs DMSO of 101%.
Compound `CCCc1[nH]nc2c1C1(C(=O)N(C(C)C)c3ccccc31)C(C#N)=C(N)O2` (stereo not given) has a GFP response vs DMSO of 98.2%.
For `O=C1c2cccc3c([N+](=O)[O-])ccc(c23)C(=O)N1O`, the GFP response vs DMSO was 124%.
With `COC(=O)Cn1nc(-c2ccccc2)c2cc(Cl)ccc21` the GFP response vs DMSO was 101%.
Compound `O=C1C(Cl)=C(NCCc2ccccc2)C(=O)N1CCc1ccccc1` has a GFP response vs DMSO of 104%.
`O=c1c(-c2ccc(Cl)cc2)[n+]([O-])c2ccccc2n1O` gave a GFP response vs DMSO of 103%.
`CCc1ccccc1OCc1nnc(N)s1` showed a GFP response vs DMSO of 102%.
For `Cc1ccc(/C=C2/SC(=S)N(C3CCCCC3)C2=O)o1`, the GFP response vs DMSO was 98.6%.
`O=C(Cn1cc(/C=C\[N+](=O)[O-])c2ccccc21)Nc1ccccc1` showed a GFP response vs DMSO of 97.6%.
`Cc1nnc(NC(=O)c2ccc(S(=O)(=O)N3CCCCCC3)cc2)o1` showed a GFP response vs DMSO of 100%.

Source: PubChem BioAssay
